From PubChem BioAssay (NCATS) come the findings set out here.

Records with an inconclusive call do not appear. Calls of active or inactive are those of the source. Calls follow the shape of the dose curve; as a rule, active = well fitted curve in the direction sought with a large enough effect; inconclusive = small, poorly fitted or top-dose-only effect, or another doubt; inactive = no such curve, though single readings can be large; an effect the other way counts as inactive or inconclusive.

Assay [1] is described as follows: qHTS of pediatric cancer cell lines to identify multiple opportunities for drug repurposing: Primary screen for TC32 cells (AID 1347089). Also: nearly all actives have a fitted effect of over 60% in size. A digest of the protocol: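 TC32 cells, 500-1,000/well in growth medium, compound-treated 48 h at 37 °C; viability from CellTiter-Glo luminescence. Primary screen: MIPE 11-point (0.78 nM–46 µM final), NPC 8-point (0.59 nM–46 µM final); confirmatory at 11-point dilutions.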

Assay [2] in a line: qHTS of pediatric cancer cell lines to identify multiple opportunities for drug repurposing: Primary screen for DAOY cells (AID 1347090). Also: nearly all actives have a fitted effect of over 55% in size. The gist of the method:
(§1)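 Eight- or eleven-point concentration series, 48 h treatment at 37 degrees C in growth media; readout CellTiter-Glo luminescence. Potency and efficacy were taken from the concentration-response curves.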
(qHTS replaces the single test concentration by a dilution series.)

Assay [3] is described as follows: qHTS of pediatric cancer cell lines to identify multiple opportunities for drug repurposing: Primary screen for SJ-GBM2 cells (AID 1347091). The gist of the method: as §1
A short description of assay [4]: qHTS of pediatric cancer cell lines to identify multiple opportunities for drug repurposing: Primary screen for A673 cells (AID 1347092). Also: nearly all actives have a fitted effect of over 45% in size. A digest of the protocol:
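A673 cells (500-1,000 cells/well) were treated 48 hours at 37 degrees C with compounds at 11-point (0.78 nM to 46 µM) or 8-point (0.59 nM to 46 µM) dilutions. Viability read by CellTiter-Glo luminescence; concentration-response curves fitted.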

Assay [5] in a line: qHTS of pediatric cancer cell lines to identify multiple opportunities for drug repurposing: Primary screen for SK-N-MC cells (AID 1347093). A digest of the protocol: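 Metabolically active cells were quantified by ATP-dependent luminescence (CellTiter-Glo, 15 min at room temperature) following 48 h treatment. Cells had been plated at 500-1,000 per well and settled for 5 h beforehand.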

Assay [6] in a line: qHTS of pediatric cancer cell lines to identify multiple opportunities for drug repurposing: Primary screen for NB-EBc1 cells (AID 1347095). A digest of the protocol:
(§2)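 ATP-based luminescence (CellTiter-Glo) quantifies viability after a 48-hour exposure. Compounds are dosed across 8 or 11 final concentrations; DMSO and 2.3 µM bortezomib serve as controls.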

Assay [7] is described as follows: qHTS of pediatric cancer cell lines to identify multiple opportunities for drug repurposing: Primary screen for Saos-2 cells (AID 1347097). Also: nearly all actives have a fitted effect of over 40% in size. A digest of the protocol:
as §2

The nature of assay [8]: qHTS of pediatric cancer cell lines to identify multiple opportunities for drug repurposing: Primary screen for SK-N-SH cells (AID 1347098). Also: nearly all actives have a fitted effect of over 65% in size. A digest of the protocol: (§3)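 Cells (500-1,000/well) rested 5 h, then received compounds for 48 h; metabolically active cells were measured by CellTiter-Glo luminescence. Final concentrations spanned up to 46 µM (MIPE, 11-point) or 0.59 nM-46 µM (NPC, 8-point) in primary screens, 11-point in follow-ups.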

Assay [9] can be described thus: qHTS of pediatric cancer cell lines to identify multiple opportunities for drug repurposing: Primary screen for NB1643 cells (AID 1347099). Also: nearly all actives have a fitted effect of over 50% in size. A digest of the protocol: as §2
Assay [10] is described as follows: qHTS of pediatric cancer cell lines to identify multiple opportunities for drug repurposing: Primary screen for BT-12 cells (AID 1347101). Also: nearly all actives have a fitted effect of over 25% in size. The gist of the method: as §3
The nature of assay [11]: qHTS of pediatric cancer cell lines to identify multiple opportunities for drug repurposing: Primary screen for Rh18 cells (AID 1347102). Also: nearly all actives have a fitted effect of over 65% in size. The gist of the method:
(§4)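 Cells (500-1,000/well) in growth media were settled 5 h at 37 degrees C, then given compounds for 48 h. Viability was read as CellTiter-Glo luminescence. Primary runs used MIPE at 11 points (0.78 nM-46 µM) and NPC at 8 points (0.59 nM-46 µM); follow-ups used 11 points.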

Assay [12] can be described thus: qHTS of pediatric cancer cell lines to identify multiple opportunities for drug repurposing: Primary screen for OHS-50 cells (AID 1347103). Also: nearly all actives have a fitted effect of over 40% in size. A digest of the protocol:
as §3

Assay [13] is described as follows: qHTS of pediatric cancer cell lines to identify multiple opportunities for drug repurposing: Primary screen for RD cells (AID 1347104). Also: nearly all actives have a fitted effect of over 55% in size. A digest of the protocol: as §2
A short description of assay [14]: qHTS of pediatric cancer cell lines to identify multiple opportunities for drug repurposing: Primary screen for LAN-5 cells (AID 1347100). A digest of the protocol: as §4
The nature of assay [15]: qHTS of pediatric cancer cell lines to identify multiple opportunities for drug repurposing: Primary screen for BT-37 cells (AID 1347094). The gist of the method:
as §2

Assay [16] is described as follows: qHTS of pediatric cancer cell lines to identify multiple opportunities for drug repurposing: Primary screen for U-2 OS cells (AID 1347096). Also: nearly all actives have a fitted effect of over 50% in size. A digest of the protocol: as §4
Potency is read from the fitted curve at half-maximal effect.

For the molecule `CCC[C@H](NC(=O)C(C#N)=Cc1cccc(Br)n1)c1ccccc1`, the Potency entry in assay [1] was “inactive”. The Potency in [2] is 14.8 µM (active); in [3], 8.33 µM (active); in assay [4], 9.35 µM (active); in assay [5], 18.7 µM (active); in assay [6], 8.33 µM (active); in [7], 33.2 µM (active). Also, the Potency in assay [8] was 24.1 µM (active); in assay [9], 7.43 µM (active); in [10], 27.3 µM (active); in [11], 14.8 µM (active); in assay [12], 12.2 µM (active); in assay [13], 13.2 µM (active).
Regarding `Cc1ccc2nc(NC(=O)CSc3nc4c(c(=O)n3-c3ccccc3)SCC4)sc2c1`, in assay [1], the Potency result is “inactive”. The Potency in assay [2] is 18.7 µM (active); in assay [3] it was 14.8 µM (active); in [4] it was 14.8 µM (active); in [5], 26.4 µM (active); in [7] it was 14.8 µM (active); in assay [14], 14.8 µM (active). Besides, the Potency was 5.44 µM (active) in assay [10] and 13.7 µM (active) in assay [12].
As to `C1Cc2[nH]nc(-c3nn[nH]n3)c2C1`, the Potency entry in assay [1], in [2], in assay [3], in assay [4], in assay [15] and in assay [16] was “inactive” each time. In addition, the Potency entry in [7], in assay [8], in assay [14], in assay [10], in assay [11] and in assay [12] was “inactive” throughout.
In the case of `COc1cccc2c(NCc3ccccc3)nc(-n3c(N)nc4ccccc43)nc12`, in [1], the Potency entry was “inactive”. Besides, the Potency in assay [2] is 9.35 µM (active); in [3], 9.35 µM (active); in assay [4] it was 5.9 µM (active); in [15], 7.69 µM (active); in assay [6] it was 9.35 µM (active); in [16], 9.35 µM (active). For the same molecule, the Potency in assay [7] was 3.72 µM (active); in assay [8], 10.8 µM (active); in assay [9] it was 9.35 µM (active); in [14] it was 9.35 µM (active); in assay [10], 10.9 µM (active); in assay [11] it was 9.35 µM (active). Further, in [12], the Potency was 9.68 µM (active).
Turning to `Nc1nc(NCCNc2ncc(-n3ccnc3)c(-c3ccc(Cl)cc3Cl)n2)ccc1[N+](=O)[O-]`, the Potency entry in assay [1] is “inactive”. Also, the Potency in assay [2] is 14.8 µM (active); in [3] it was 4.69 µM (active); in assay [4] it was 9.35 µM (active); in assay [5], 1.66 µM (active); in [6], 13.2 µM (active); in [7], 26.4 µM (active). Moreover, the Potency was 18.7 µM (active) in assay [9]; 24.3 µM (active) in assay [10]; 14.8 µM (active) in [11]; 19.3 µM (active) in assay [12]; 14.8 µM (active) in assay [13].
On to `COc1ccc(-c2cc3c(C)nc(N)nc3n(C3CCC(OCCO)CC3)c2=O)cn1` (centres undefined), for which the Potency is 0.186 µM (active) in [1]; 0.118 µM (active) in assay [2]; 0.0235 µM (active) in assay [3]; 0.0935 µM (active) in assay [4]; 0.243 µM (active) in assay [15]; 0.059 µM (active) in [6]. In addition, the Potency in assay [7] is 0.187 µM (active); in assay [8], 2.41 µM (active); in [9] it was 0.166 µM (active); in assay [11], 0.0935 µM (active); in [12], 0.0077 µM (active); in [13], 0.187 µM (active).
`O=C(O)[C@H](Cc1c[nH]c2ccccc12)N1C(=O)c2ccccc2C1=O`: the Potency entry in [1], in assay [2], in assay [3], in assay [15], in assay [6] and in [16] was “inactive” throughout. For the same molecule, the Potency entry in assay [7], in [14], in [10], in assay [11] and in [13] was “inactive” in each case. Besides, the Potency in assay [5] was 48.1 µM (active).
Regarding `COC(=O)c1ccc2c(C(=Nc3ccc(N(C)C(=O)CN4CCN(C)CC4)cc3)c3ccccc3)c(O)[nH]c2c1`, the Potency in [1] was 10.4 µM (active); in assay [2], 0.59 µM (active); in assay [3], 16.6 µM (active); in assay [4], 0.296 µM (active); in assay [15], 3.85 µM (active); in [7] it was 9.35 µM (active). Also, the Potency in [8] is 6.07 µM (active); in [9] it was 2.35 µM (active); in assay [12], 5.44 µM (active).
For `CCn1nnc2c(N3CCOCC3)nc(-c3ccc(NC(=O)Nc4ccc(C(=O)N5CCN(C)CC5)cc4)cc3)nc21`, the Potency was 0.0294 µM (active) in assay [1]; 0.235 µM (active) in assay [2]; 0.0469 µM (active) in [3]; 0.0935 µM (active) in assay [4]; 0.0172 µM (active) in assay [15]; 0.148 µM (active) in assay [7]. The Potency in assay [8] is 8.57 µM (active); in assay [9], 0.0743 µM (active); in assay [14], 0.0833 µM (active); in [11], 0.0418 µM (active); in [12], 0.0273 µM (active).
Regarding `Nc1nc(-c2nn(Cc3ccccc3F)c3ncccc23)nc(N)c1N1CCOCC1`, the Potency entry in assay [1], in [2], in [3], in assay [15], in assay [7] and in [8] was “inactive” in each case. The Potency entry in assay [9], in [14], in assay [10] and in [11] was “inactive” each time.
As to `CN1CCC(CNc2ccc3ncc(-c4cccc(OC(F)(F)F)c4)n3n2)CC1`, the Potency result in assay [1] was “inactive”. Further, the Potency in assay [3] is 16.6 µM (active); in [4], 14.8 µM (active); in assay [5], 4.18 µM (active); in assay [15], 21.7 µM (active); in [6] it was 18.7 µM (active); in assay [7], 18.7 µM (active). Besides, the Potency in assay [8] was 7.64 µM (active); in assay [9] it was 18.7 µM (active); in assay [14], 14.8 µM (active); in assay [10] it was 27.3 µM (active); in [11], 18.7 µM (active); in assay [12], 4.85 µM (active). The Potency in assay [13] was 18.7 µM (active).
Consider `CS(=O)(=O)c1ccc(-c2cnc(N)c(C(=O)Nc3ccccc3)n2)cc1`, for which the Potency result in assay [1], in [2], in assay [15], in assay [16], in assay [7] and in [8] was “inactive” each time. The Potency entry in [9], in assay [10], in assay [11] and in [13] was “inactive” in each case. In addition, the figures for the Potency in [3] and in assay [5] were 5.9 µM (active) and 4.18 µM (active), respectively.
Turning to `Cc1ccc(S(=O)(=O)Nc2cc(Cl)ccc2C(=O)Nc2nc(-c3ccccc3)cs2)cc1`, the Potency result in assay [1], in [16], in assay [8] and in assay [11] was “inactive” throughout. The Potency is 11.8 µM (active) in [2]; 7.43 µM (active) in assay [3]; 7.43 µM (active) in assay [5]; 17.2 µM (active) in [15]; 7.43 µM (active) in [6]; 14.8 µM (active) in assay [7]. Moreover, the Potency in [9] is 3.72 µM (active); in [14], 9.35 µM (active); in assay [12] it was 8.63 µM (active); in assay [13], 10.5 µM (active).
Take `O=C(C=Cc1cccnc1)NCCCCC1CCN(C(=O)c2ccccc2)CC1`: the Potency in assay [1] is 0.0047 µM (active); in [3], 0.0166 µM (active); in assay [6] it was 0.0118 µM (active); in assay [8], 0.482 µM (active). Further, the Potency result in assay [2] was “inactive”.
